This is part of a sample that, as a whole, favours compounds with a hit. Of some 83,000 tested, about 20% had one in any assay.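 Values shown are percent growth following 48 h exposure of cells in 96-well plates to a single concentration of compound; below 10 was considered active.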 Values without a mark were called inactive. Calls of active or inactive are those of the source.
Columns and labels:
Assay in all cases: NCI-60 one-dose screen, 48 h (100 = growth as untreated, 0 = no growth, -100 = all killed)
Conditions in all cases: 10 µM unless noted
[1] = system: NCI-H23 lung
[2] = system: NCI-H226 lung
[3] = system: NCI-H322M lung
[4] = system: HOP-62 NSCLC
[5] = system: NCI-H460 lung
[6] = system: NCI-H522 lung
[7] = system: A549/ATCC NSCLC
[8] = system: 786-0 renal
[9] = system: COLO 205 colon
[10] = system: DU-145 prostate
[11] = system: K-562 leukemia
[12] = system: MALME-3M melanoma
[13] = system: MDA-MB-231 breast
[14] = system: RXF 393 renal
[15] = system: SF-268 CNS
[16] = system: SF-295 CNS
[17] = system: SF-539 CNS
[18] = system: UACC-257 melanoma
[19] = system: M14 melanoma
[20] = system: HCT-15 colon

| Structure (SMILES) | growth [1] | growth [2] | growth [3] | growth [4] | growth [5] | growth [6] | growth [7] | growth [8] | growth [9] | growth [10] | growth [11] | growth [12] | growth [13] | growth [14] | growth [15] | growth [16] | growth [17] | growth [18] | growth [19] | growth [20] |
| --- | --- | --- | --- | --- | --- | --- | --- | --- | --- | --- | --- | --- | --- | --- | --- | --- | --- | --- | --- | --- |
| O=C(C=C=Nc1ccccc1)C(=O)N=C=Cc1ccccc1 | 63.3% | 67.7% | 93.9% | 90.5% | 92.2% | -82.5% (active) | 79.8% | 79.3% | 13.5% | 40.2% | -18.8% (active) | -20.9% (active) | 94.6% | -46% (active) | 69.1% | 99.3% | 85.1% | 43.3% | 44.2% | 11.4% |
| Oc1ccc(-c2nn(-c3ccccc3)cc2-c2nc3ccccc3s2)cc1 | 89.6% | 85.9% | 97.3% | 104% | 91.3% | 101% | 91.2% | 105% | 106% | 106% | 78.6% | 98.8% | 81.5% | 104% | 97.3% | 106% | 102% | 107% | 101% | 81.6% |
| COc1ncc(-c2ccc3nccc(C#CCN4CCN(S(C)(=O)=O)CC4)c3c2)cc1NS(=O)(=O)c1ccc(F)cc1F | 6.7% (active) | 9.35% (active) | -11.8% (active) | 9.92% (active) | 6.27% (active) | -1.57% (active) | 5.73% (active) | -8.36% (active) | -55.1% (active) | 17.9% | 8.7% (active) | -32.3% (active) | 10.5% | -23.5% (active) | 6.1% (active) | 13% | -16.1% (active) | -4.75% (active) | -2.97% (active) | 10.4% |
| Cc1cc(C(C)(C)c2cc(C)c(O)c(CN(C)C)c2)cc(CN(C)C)c1O | 105% | 96.5% | 70.7% | 99.8% | 101% | 85.7% | 97.7% | 73.1% | 89% | 97.1% | 76.6% | 57.7% | 59.5% | 61.5% | 101% | 100% | 80.3% | 85% | 77.7% | 80.8% |
| C=C(C[C@@](O)(C(=O)Oc1ccccc1)C(=O)C1CCCCC1)c1ccccc1 | 103% | 108% | 112% | 108% | 107% | 91.8% | 92.2% | 98.9% | 120% | 110% | 107% | 101% | 99.9% | 91.4% | 99.6% | 100% | 98.4% | 92.8% | 106% | 109% |
| CN1C(=O)/C(=C/c2nc(-c3cccc(F)c3)n3ccccc23)c2ccccc21 | 83.7% | 84.4% | 80.8% | 80.7% | 56.1% | 40% | 44.9% | 70.7% | 93% | 82.6% | 79.7% | 57.6% | 61.3% | 66.2% | 92% | 87.4% | 71.4% | 79.1% | 73.1% | 93% |
| N=c1ccn2c(n1)O[C@@H]1[C@@H](O)[C@H](CO)O[C@@H]12 | 33.3% | 92.4% | 82.2% | 47.7% | 12.3% | 39.4% | 22.2% | 31.1% | 49.3% | 51.4% | 67.1% | 59.1% | 91.7% | 96.4% | 65.8% | 88.7% | 98.4% | 70.3% | -1.79% (active) | 64.4% |
| Cc1ccc(C(O)C2=CC(=O)c3ccccc3C2=O)cc1 (stereo not given) | 89.2% | 94.9% | 99.3% | 104% | 98.4% | 95.7% | 102% | 110% | 107% | 111% | 112% | 107% | 71.1% | 109% | 107% | 97.6% | 95.3% | 102% | 95.7% | 93.3% |
| Nc1ccc(C2=Nc3cccc4cccc(c34)S2)cc1 | 86.9% | 59.3% | 88.1% | 83.6% | 89.5% | 82.7% | 81.5% | 121% | 100% | 98.2% | 88.3% | 94.5% | 60% | 107% | 88.9% | 73% | 102% | 84.3% | 83.9% | 54.5% |
| CC(C)[O-].CC(C)[O-].CN(CCN(C)Cc1cc(F)cc(F)c1[O-])Cc1cc(F)cc(F)c1[O-].[Ti+4] | 6.91% (active) | 25.6% | 0.494% (active) | -5.62% (active) | -27.8% (active) | -32.3% (active) | 2.03% (active) | 19.1% | 1.34% (active) | 17.7% | 8.81% (active) | -55.4% (active) | 11% | -79.1% (active) | 6.13% (active) | -9.78% (active) | -0.0224% (active) | 17.1% | -41.9% (active) | 15.5% |
| COc1cccc2c1O/C(=C\c1c([N+](=O)[O-])ncn1C)C2=O | 99.8% | 96.9% | 84.7% | 105% | 109% | 84.3% | 99.8% | 96.1% | 109% | 102% | 89.9% | 92.4% | 119% | 113% | 98.3% | 98.2% | 100% | 93.5% | 103% | 91.4% |
| Cc1cc(N2CCOCC2)nc(N2CCOCC2)n1 | 94.6% | 110% | 92.2% | 82.2% | 99.4% | 78.6% | 98.1% | 92.7% | 118% | 117% | 112% | 107% | 114% | 118% | 100% | 113% | 97.5% | 105% | 105% | 102% |
| COc1cc(/C=C/C(=O)N2CCN(C(=O)/C=C/c3ccccc3)CC2)cc(OC)c1OC | 108% | 102% | 104% | 103% | 105% | 92.7% | 99.8% | 101% | 113% | 129% | 97% | 97.8% | 85.6% | 125% | 111% | 110% | 107% | 102% | 103% | 109% |
| C[n+]1c2ccccc2c(Nc2ccc(N3CCCCC3)cc2)c2[nH]c3ccccc3c21 | -76.3% (active) | -56.5% (active) | -95.2% (active) | -93.8% (active) | -84.1% (active) | -96.5% (active) | -88% (active) | -98.5% (active) | -87% (active) | -95.7% (active) | -74% (active) | -77.8% (active) | -91.1% (active) | -96.5% (active) | -93.4% (active) | -85.7% (active) | -99.1% (active) | -98.7% (active) | -97.3% (active) | -78.8% (active) |
| Cc1nc2c(O)cccc2cc1CO | 94.9% | 114% | 165% | 106% | 103% | 107% | 109% | 96.3% | 142% | 113% | 82.8% | 178% | 110% | 136% | 99.8% | 106% | 93.5% | 116% | 110% | 109% |
| CCC(O)C(C)(C)C (stereo not given) | 102% | 106% | 127% | 115% | 105% | 106% | 94.2% | 111% | 114% | 108% | 108% | 117% | 117% | 111% | 113% | 97% | 113% | 99.3% | 105% | 102% |
